# Data reported in PubChem BioAssay (NCI).
# Values joined by “and” are separate entries in the source; they are usually repeats but may differ in a detail not shown here. Equal entries are not always repeated. Compounds without any hit were thinned out: in the full panel of roughly 83,000, 20% have a hit.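 Note: values are percent growth. 100 is the growth of untreated cells, values between 100 and 0 indicate rising inhibition; between -100 and 0 indicates cell death.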 A number with no mark means an inactive call. Active and inactive are the calls of the source. Rule for the calls: active = growth percent below 10; inactive = the rest.
# Test system: HL-60(TB) leukemia
# Experiment: NCI-60 one-dose screen, 48 h (100 = growth as untreated, 0 = no growth, -100 = all killed)
# Settings: 10 µM unless noted
row,SMILES,growth
1,O=C(Nc1nn(-c2ccc(Cl)cc2Cl)nc1-c1ccccc1)c1ccccc1,83.8%
2,COc1cc(C)cc2oc3oc(=O)c(-c4nc5ccccc5s4)cc3c(=O)c12,109%
3,CC(C)N=c1cc2n(-c3ccc(Cl)cc3)c3ccccc3nc-2cc1Nc1ccc(Cl)cc1,-6.14% (active) and -2.06% (active) and -36.3% (active)
4,CC(=O)N1N=C(c2ccc(C(F)(F)F)c(F)c2)CC1c1[nH]c(C)c(C(=O)NCC(F)(F)F)c1C (stereo not given),111%
5,CCN(CC)CCOc1nc2cc(OC)c(OC)cc2c2c1-c1ccc(OC)cc1C2=O,93.4%
6,Cc1ccc(S(=O)(=O)Nc2sccc2-c2nc(-c3ccccc3)no2)cc1,105%
7,N=C(N)c1ccc(-c2ccc(-c3cc(F)cc(F)c3)o2)nc1,97.7%
8,CC(C)CCNC(=O)Cn1cccc(NC(=O)OCc2ccccc2)c1=O,103%
9,O=C(O)CC1Sc2ccccc2NC1=O (stereo not given),115%
10,CN(C)C1CCN(C(=O)c2ccc(NC(=O)Nc3ccc(-c4nc(N5CCOCC5)nc(N5CCOCC5)n4)cc3)cc2)CC1,1.8% [2.5 µM] (active)
11,COc1ccccc1/C=C1\Oc2cc(OCCCN3CCCC3)ccc2C1=O,78.7%
12,CC1=C(Nc2ccc(N3CCN(C)CC3)cc2)C(=O)c2cncnc2C1=O,-26.6% (active)
13,CCOC(=O)c1ccc(NC(=O)c2nc(-c3cc(OC)c(OC)c(OC)c3)n(-c3ccc(Cl)cc3)n2)cc1,77.3%
14,COc1ccc(C2NC(=O)C(C#N)c3c2sc2c(F)cccc32)cc1 (stereo not given),10.5%
15,O=C1N/C(=N/O)S/C1=C/c1cn(-c2ccccc2)nc1-c1ccccc1,117%
16,CC(C)N(CCOc1cccc(-c2nc3sccn3c2-c2ccnc(S(C)(=O)=O)n2)c1)C(C)C,80.8%
17,ClCC(Cl)C1CCC(Cl)C(Cl)C1 (stereo not given),89.6%
18,CC(C)c1ccc(NC(=O)Nc2ccc(NC(=O)CCCC(=O)NOCc3ccccc3)cc2)cc1,17.9%
19,CN(C)c1ccc(/C=C/C=N/NC(=O)c2cc(O)c(O)c(O)c2)cc1,84.2%
20,COc1ccc2c(O)c(/C=C3\N=Nc4ccccc43)oc2c1C[C@@H]1CCNC[C@H]1F,61%

row,SMILES,growth
1,c1ccc(CO[C@H]2CO[C@H]3[C@@H]2OC[C@H]3OCc2ccccc2)cc1,88.4%
2,COC(=O)c1ccc2c(c1)nc(-c1cc3ccccc3[nH]c1=O)n2-c1cc(C(C)(C)C)[nH]n1,-16.9% (active)
3,COc1ccc(-c2n[nH]nc2-c2cc(OC)c(OC)c(OC)c2)cc1,-8.64% (active)
4,O=C(c1ccccc1)C1C(=O)N2C(=S)N(c3ccccc3)C(=O)C2C1c1ccc(Cl)cc1 (stereo not given),100%
5,COc1ccc(CCN(C)CCCC(C#N)(c2ccc(OC)c(OC)c2)C(C)C)cc1OC (stereo not given),92.4% and 72.5% and 104%
6,CC(C)(O)Cn1cc(-c2ccc3nc(OC4CC4)ccc3c2)c2c(N)ncnc21,97.3% and 76.7%
7,CCn1cnc(C[C@H](NC(=O)[C@H](CCCCNC(=O)Nc2cc(C(F)(F)F)cc(C(F)(F)F)c2)NC(=O)Nc2cc(C(F)(F)F)cc(C(F)(F)F)c2)C(=O)OC)c1,-48.7% [100 µM] (active)
8,CC(=O)Nc1ccc(/C=C/C(=O)c2ccccc2)cc1,79%
9,COc1ccc(Nc2ncccc2C(=O)NCc2cn(Cc3cccc(Oc4ccccc4)c3)nn2)cc1,32.1%
10,CCOC(=O)NC(/C=C/c1ccccc1)NC(=O)OCC,103%
11,CCCCCN1C=C/C(=C\C(=O)N(C)c2ccc(Br)cc2)c2ccccc21,98.2%
12,COc1ccc(Nc2cc(C)nc(NCc3ccccc3)n2)cc1,11.3%
13,COc1ccc(C(=O)n2nc(CC(=O)NCc3ccccc3)nc2N)cc1,91.9%
14,N#Cc1ccc(NC(=O)Nc2ccc(Oc3ccc(NC(=O)Nc4ccc(C#N)cc4)cc3)cc2)cc1,-38.5% (active)
15,COC(=O)/C=C1/SC(=Nc2ccc(C)cc2)N(CCc2c[nH]c3ccc(O)cc23)C1=O,49.3%
16,COc1cc(-c2csc(NC(=O)c3cc(-n4cnc(C)c4)cc(C(F)(F)F)c3)n2)cc(OC)c1OC,61%
17,COc1ccc(Nc2nc(SCC(C)C)nc(-c3ccc(F)cc3)c2C#N)cc1,38.4%
18,COc1cc(/C=C\c2cc(/C=C\c3ccc(O)c(OC)c3)n(C(=O)Nc3ccc(C(F)(F)F)cc3)n2)ccc1O,15.2%
19,O=C(Nc1cc(C(F)(F)F)cc(C(F)(F)F)c1)c1cc(Cl)ccc1O,-24.6% (active) and -49% (active)
20,Cc1cc(-c2ccc(NS(=O)(=O)c3ccccc3)c(C)c2)ccc1NS(=O)(=O)c1ccccc1,74.5% and 97.3%
